# In PubChem BioAssay AID1460 (National Center for Advancing Translational Sciences (NCATS), 2008):
# About 5,800 (2.1%) of roughly 270,000 compounds were called active. A call without a number means that no potency is given here. Roughly 16% stayed inconclusive and do not appear here. Calls follow the shape of the dose curve; as a rule, active = well fitted inhibition curve with a large enough effect; inconclusive = small, poorly fitted or top-dose-only effect; inactive = flat fitted curve, though single readings scatter. The sample as a whole holds a higher share of actives than the screen did.
# Molecular target: Microtubule-associated protein tau (Homo sapiens) (UniProt P10636)
# Experiment: qHTS for Inhibitors of Tau Fibril Formation, Thioflavin T Binding; also: nearly all actives have a fitted effect of over 55% in size
# Settings: recombinant tau K18 P301L (four-repeat tau fragment), heparin-induced fibrillization, ThT fluorescence; series mostly up to 57.4 µM
# In short: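 Tau K18 P301L fragment (15 uM unlabeled plus 0.24 uM Alexa 594-labeled) in 100 mM sodium acetate pH 7 with compound, fibrillization induced by 20 uM heparin for 6 hr at 37 C. Thioflavin T (30 uM) added, fluorescence read after 1 hr (ex 450, em 510 nm).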
# Potency is read from the fitted curve at half-maximal effect.
# Sequence of Microtubule-associated protein tau (Homo sapiens) (P10636 561-689 P618L limits assumed): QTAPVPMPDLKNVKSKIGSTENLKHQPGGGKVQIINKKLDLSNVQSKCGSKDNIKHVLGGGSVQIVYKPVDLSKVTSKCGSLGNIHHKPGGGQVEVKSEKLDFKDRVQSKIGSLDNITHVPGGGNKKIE
row,Structure (SMILES),Potency
1,CN(C)N=Nc1ccc2nc[nH]c2c1,4.47 µM (active)
2,Cc1cccc(N=C2NC(=O)/C(=C/c3cn(C)c4ccccc34)S2)c1,11.2 µM (active)
3,Cc1ccc(-c2nc(C)sc2CC(=O)O)cc1,inactive
4,O=C(O)Cc1sc(-c2ccc(C(=O)O)cc2)nc1-c1ccccc1,inactive
5,COC(=O)c1cc(NC(=O)c2cnc(SC)nc2-c2ccccc2)cc(C(=O)OC)c1,inactive
6,Cc1ccc(Cn2cc(CCC(=O)NCc3ccc(OC(C)C)cc3)c3ccccc32)cc1,inactive
7,CCS(=O)(=O)c1cc([N+](=O)[O-])c(Sc2ccccc2N)s1,10 µM (active)
8,CN(C)c1ccc(/C=C/C(=O)c2ccc(C(C)(C)C)cc2)cc1[N+](=O)[O-],inactive
9,O=S(=O)(Nc1ccc2nc(-c3cccc(Cl)c3)oc2c1)c1ccccc1,inactive
10,O=C(COc1ccccc1F)Nc1ccc(C(=O)OCc2cc(=O)n3nc(C4CC4)sc3n2)cc1,inactive
11,N#CC1=C(N)Oc2c(sc3ccccc23)C1c1ccco1 (centres undefined),15.8 µM (active)
12,CCCNC(=O)C1CC(=O)N(c2ccc(OCC(=O)Nc3cccc(C)c3C)cc2)C1 (centres undefined),inactive
13,COc1ccc(OC)c(CCNC(=O)CCCn2c(=O)c3cccn3c3cccnc32)c1,inactive
14,CCOC(=O)c1c(S(=O)(=O)N2CCCC(C(=O)NCc3cccc(C)c3)C2)c(C)n(C)c1C (centres undefined),inactive
15,CCN1CCN(c2ccc([N+](=O)[O-])cc2C(=O)c2ccc(Cl)cc2)CC1,inactive
16,COc1ccc(NC(C)=O)cc1NC(=O)CN1CCN(c2ccc(F)cc2)CC1,inactive
17,COc1cccc(N2CCN(S(=O)(=O)c3ccc4c(c3)CCCN4C(C)=O)CC2)c1,inactive
18,COC(=O)c1cc(NC(=O)c2sc3ccccc3c2Cl)cc(C(=O)OC)c1,inactive
19,CCc1ccc(NC(=O)c2cc3c(=O)n(Cc4cccnc4)ccc3nc2C)cc1,inactive
20,O=C(NC(=S)Nc1ccc(S(=O)(=O)N2CCOCC2)cc1)c1ccccc1[N+](=O)[O-],inactive
21,COc1ccc(OC)c(Nc2nc(-c3ccc(O)c(O)c3)cs2)c1,10 µM (active)
22,CCOC(=O)c1c(C)nc2c(c1C)c(=O)oc1ccccc12,inactive
23,COc1cccc(C(=O)NC(=O)Nc2ccc(-c3cc(C(F)(F)F)nn3-c3ccccc3)cc2)c1,inactive
24,CCOC(=O)c1ccccc1C(=O)N1CCOCCOCCOCC1,inactive
25,COc1ccccc1NC(=O)C1=C(C)NC2=C(C(=O)CCC2)C1c1ccc(C)o1 (centres undefined),inactive

row,Structure (SMILES),Potency
1,Cc1c(Cl)cccc1-c1ccc(CNCCCSc2nnnn2C)o1,inactive
2,O=C(CSc1cn(CC(=O)N2CCOCC2)c2ccccc12)Nc1ccccc1,inactive
3,Fc1ccc(Nc2nnns2)cc1,28.2 µM (active)
4,O=C(NCc1cccnc1)C(=O)NCC(c1cccnc1)N1CCN(c2ccccc2)CC1 (centres undefined),inactive
5,Brc1ccc(-c2csc(N/N=C/c3ccc4c(c3)OCO4)n2)cc1,4.47 µM (active)
6,NC1=NC(c2cc(F)cc(F)c2)n2c(nc3ccccc32)N1 (centres undefined),inactive
7,COc1ccc(NC(=O)CCCc2nnc3n(CCC(C)C)c(=O)c4sccc4n23)c(OC)c1,inactive
8,Oc1ccccc1/C=N/n1c(-c2cccs2)n[nH]c1=S,inactive
9,COc1ccccc1NC(=O)C1=C(C)Nc2nc(SCC(=O)c3ccc(C)cc3)nn2C1c1ccccc1C (centres undefined),inactive
10,CN=C1C=C/C(=N/N=c2\ccn(O)cc2C)C=C1C,6.31 µM (active)
11,COc1cccc(-n2ccn(CC(=O)NCc3ccc(C)cc3)c(=O)c2=O)c1,inactive
12,CCOC(=O)c1c(NC(=O)/C(C#N)=C/c2ccccc2)sc2c1CCC2,inactive
13,Cc1onc(-c2ccc(F)cc2F)c1C(=O)Nc1cccc(C(F)(F)F)c1,inactive
14,COc1cc(CNC(=O)c2cc3n(n2)CCCN(Cc2cccc(F)c2)C3=O)cc(OC)c1OC,inactive
15,Cc1ccc(Cl)cc1NC(=O)CSc1nc2ccccc2nc1Cc1ccccc1,inactive
16,CC1(OC(=O)C2CCCC2)C(=O)C=C2C=C(c3ccc(C#N)cc3)OC=C2C1=O (centres undefined),inactive
17,Cc1ccc(Cl)cc1N1CCN(C(=O)c2cn(C)c3ccc(S(=O)(=O)N(C)C4CCCCC4)cc3c2=O)CC1,inactive
18,COc1ccc(NC(=O)c2cc3cc(C)ccc3n2C)cc1,inactive
19,Cc1ccc(NC(=O)CN2CCC(C(N)=O)CC2)cc1[N+](=O)[O-],inactive
20,COc1cc(OC)nc(NC(=O)CCl)n1,inactive
21,COc1cccc(CNCc2c(C(=O)O)n(Cc3ccc(C)cc3)c3cc(C)ccc23)c1OC,inactive
22,CCc1ccc(NS(=O)(=O)c2ccc3[nH]cc(C(=O)NCCc4cccc(C)c4)c(=O)c3c2)cc1,inactive
23,CCCCOc1ccc(Cn2c(=O)oc3ccc(C)cc32)cc1OC,inactive
24,Cc1ccc(Cn2c(=O)n(Cc3nc(-c4ccccc4)no3)c(=O)c3cc4c(cc32)OCO4)cc1,inactive
25,CCc1cccc(NC(=O)CN(c2ccc(C)c(C)c2)S(=O)(=O)c2ccsc2C(=O)OC)c1,inactive

row,Structure (SMILES),Potency
1,CN(Cc1ccccc1)c1ccc(-c2nc(-c3ccccc3)no2)cc1[N+](=O)[O-],inactive
2,COc1ccc(C2CC(=O)N(Cc3ccccc3C)c3c2c(C)nn3-c2nc(C)cc(C)n2)c(OC)c1 (centres undefined),inactive
3,Clc1ccccc1CSc1nnc(-c2ccco2)c(-c2ccco2)n1,17.8 µM (active)
4,Cc1cc(-c2n[nH]c(=S)n2/N=C/c2ccco2)n[nH]1,inactive
5,CC(C)c1ccc(Nc2nnc(SCC(=O)c3nnc(-c4ccccc4)o3)s2)cc1,17.8 µM (active)
6,COc1ccccc1CNC(=O)C(=O)NCC(c1cccs1)S(=O)(=O)c1cccs1 (centres undefined),inactive
7,Cc1nc(NNC(=O)c2ccccc2)cc(-c2ccccc2)n1,inactive
8,O=C(NCCc1c[nH]c2ccccc12)C(=O)NCC1CCCO1 (centres undefined),inactive
9,CN(CC(=O)Nc1ccc(N2CCOCC2)cc1)CC(=O)Nc1ccccc1[N+](=O)[O-],inactive
10,Cc1ccc(Cl)cc1NC(=O)C(C)n1nnc2sc(-c3ccccc3)cc2c1=O (centres undefined),17.8 µM (active)
11,CC(=O)Nc1ccc(NC(=O)c2sc3nc4c(c(-c5ccc(C)cc5)c3c2N)CCC4)cc1,inactive
12,O=C(Nc1nnc(SCc2ccccc2)s1)c1ccco1,inactive
13,Cc1ccccc1CCNC(=O)C1CCN(c2nc3ccccc3nc2C(F)(F)F)CC1,inactive
14,COc1ccc(C(=O)CSc2c(C(C)C)cnc3c2c(=O)n(C)c(=O)n3C)cc1,inactive
15,Cc1ccc(C(=O)Nc2c(C(=O)NC(C)(C)C)oc3ccccc23)cc1,inactive
16,COc1cc(Br)cc(/C=N/c2ncn[nH]2)c1O,14.1 µM (active)
17,Cc1ccc(Nc2nc(-c3ccc(O)cc3O)cs2)nc1,5.01 µM (active)
18,O=C(CN1C2=NCCN2c2ccccc21)c1cccs1,inactive
19,N#CCC(=O)N/N=C/c1ccc(SCC(=O)Nc2ccccc2)o1,25.1 µM (active)
20,COc1cccc(-n2c(=O)c3c(C)c(C(=O)N(C)C)sc3n(Cc3cccc(C)c3)c2=O)c1,inactive
21,CCc1ccc(/C=C2\SC(N3CCOCC3)=NC2=O)cc1,inactive
22,COC(=O)Cc1[nH]n(-c2nc3ccccc3s2)c(=O)c1C(C)=Nc1ccc(OC)cc1,inactive
23,CCCN(CCC)C(=O)Cn1c(=O)n(-c2ccc(Cl)cc2)c(=O)c2c3c(sc21)CCCCC3,inactive
24,CCOC(=O)c1c(-c2ccccc2)csc1NC(=S)NC(=O)c1ccccc1,inactive
25,CC(C)C(=O)Nc1nc2c(s1)CC(C(C)(C)C)CC2 (centres undefined),inactive

row,Structure (SMILES),Potency
1,COc1ccccc1CC(=O)Nc1ccc([N+](=O)[O-])cc1OC,inactive
2,O=C(O)c1ccc2c(c1)C(=O)N(NC(=O)c1ccc(O)cc1)C2=O,inactive
3,CCOc1ccc(NC(=O)Cn2c(=O)n(CCCC(=O)NCc3ccc4c(c3)OCO4)c(=O)c3ccccc32)cc1,inactive
4,CCOc1ccc(NC(=O)C2CCN(S(=O)(=O)c3cc(-c4noc(C)n4)ccc3C)CC2)cc1,inactive
5,Nc1c(C(=O)c2cccs2)sc2nsc(SCCN3CCCCC3)c12,4.47 µM (active)
6,COc1ccc(S(=O)(=O)Nc2ccc(O)c(Sc3nc4ccccc4s3)c2)cc1,inactive
7,Cc1c(NC(=O)/C=C/C(=O)O)cccc1[N+](=O)[O-],inactive
8,Cc1ccc(/C=N/NC(=O)CSc2ccccn2)o1,inactive
9,COCCNC(=O)Nc1ccc2nc(-c3ccco3)c(-c3ccco3)nc2c1,3.98 µM (active)
10,O=C(CSc1nc2c(c(=O)[nH]1)CN(Cc1ccc(F)cc1)CC2)Nc1ccccc1Cl,inactive
11,COc1ccc(NS(=O)(=O)c2cc(NC(=O)/C=C/c3cc(OC)c(OC)c(OC)c3)ccc2N2CCCCC2)cc1,inactive
12,Cc1c(C(=O)N2CCCC2)oc2c1-c1nn(CC(=O)NCc3ccc(OC(C)C)cc3)cc1CC2,inactive
13,CCOc1ccc(N2CC(C(=O)NCCN3C(=O)S/C(=C\c4cccnc4)C3=O)CC2=O)cc1 (centres undefined),22.4 µM (active)
14,CCC1=NN2C(=N)/C(=C/c3cc(C)n(-c4ccccc4)c3C)C(=O)N=C2S1,inactive
15,CCc1c(C)sc(NC(=O)/C=C/c2ccc3c(c2)OCO3)c1C(=O)OC,inactive
16,Cc1ccc(CNC(=O)CCC(=O)N2Cc3ccccc3Oc3ncccc32)cc1,inactive
17,CCc1ccc(NC(=O)c2cc(S(=O)(=O)N3CCCC(C)C3)cn2C)cc1 (centres undefined),inactive
18,Cc1ccc(NC(=O)Cn2cnc3nc4c(cc3c2=O)CCCC4)cc1Cl,inactive
19,O=C(NCC(c1ccco1)S(=O)(=O)c1cccs1)c1ccc(F)cc1 (centres undefined),inactive
20,N/C(=N\OC(=O)Cc1ccccc1[N+](=O)[O-])c1ccc(Br)cc1,inactive
21,COc1ccc(Cl)cc1C(=O)NNC(=S)NC(=O)/C=C/c1ccco1,11.2 µM (active)
22,O=C1c2ccccc2C2=Nc3ccccc3SC(c3ccccc3F)C12 (centres undefined),7.94 µM (active)
23,COc1cc(NC(=O)c2noc3c2CSc2ccccc2-3)cc(OC)c1OC,inactive
24,Cc1ccc(-n2c(SCC(=O)c3ccccc3)nc3c([nH]c4ccccc43)c2=O)cc1,inactive
